PrPC TRFRET – inhibitors of human cell surface prion protein PrPC, primary screen, cell-based, TR-FRET; Major prion protein (Homo sapiens), P04156; actives 0.43% (n = 370,000); inhibition, % at 13.8 µM; TR-FRET read-out; AID 720596, 2013; in the data active = inhibition above about 24%; note: 0% = median of the test wells and 100% = reference compound wells
Y pestis TopoI – Yersinia pestis topoisomerase I inhibitors, primary screen, biochemical, cleavage product accumulation, plate reader, single point; DNA topoisomerase I (Yersinia pestis CO92); Y. pestis Topo-I cleavage product accumulation; activity, % at 10 µM; actives 0.064% (n = 360,000); in the data active = activity above about 50%, passing the limit was not always enough
Mtb FBA inh – Mtb FBA enzyme inhibitors, primary screen, biochemical, fluorescence, strain H37Rv; AID 588726, 2011; inhibition, % at 1 µM; actives 2.3% (n = 360,000); purified M. tuberculosis FBA, fluorescence read-out; Fructose-bisphosphate aldolase (Mycobacterium tuberculosis (strain ATCC 25618 / H37Rv)), …;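 note: 0% = vehicle and 100% = reference inhibitor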
Target sequence (P9WQA3 whole entry, looked up): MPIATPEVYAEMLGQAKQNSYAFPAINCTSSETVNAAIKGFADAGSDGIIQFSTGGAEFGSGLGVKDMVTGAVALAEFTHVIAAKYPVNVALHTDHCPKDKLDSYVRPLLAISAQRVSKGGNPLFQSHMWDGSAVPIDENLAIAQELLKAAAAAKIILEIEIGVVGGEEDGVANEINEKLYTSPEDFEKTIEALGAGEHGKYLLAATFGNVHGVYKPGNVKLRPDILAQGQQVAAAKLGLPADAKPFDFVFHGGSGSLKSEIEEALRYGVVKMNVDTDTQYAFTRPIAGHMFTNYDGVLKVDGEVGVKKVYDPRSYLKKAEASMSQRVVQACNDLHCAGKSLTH
GDH-TPI counter-1 – GDH-TPI coupling enzyme inhibitors, primary screen, artefact control for M. tuberculosis FBA inhibitor project, biochemical, absorbance, full deck; GDH-TPI coupled enzyme counterscreen, NADH absorbance; inhibition, % at 4.8 µM; actives 1.2% (n = 360,000); AID 588335, 2011; in the data active = inhibition above about 30%;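 note: 0% = DMSO wells and 100% = wells lacking the enzyme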
PrP 5UTR inh – inhibition of PrP 5' UTR reporter expression; cell-based PrP 5' UTR mRNA reporter, plate reader; inhibition, % (no concentration beside the values); actives 0.35% (n = 340,000); in the data active = inhibition above about 52%; note: 0 = median of the neutral control wells
Mtb hypoxia inh – PubChem AID 1159583 | fluorescence inhibition, % (test concentration not listed) | actives 0.1% (n = 300,000) | M. tuberculosis hypoxia-regulated fluorescent reporter, fluorescence; in the data active = fluorescence inhibition mostly above about 23%, no sharp cut-off; inactive = mostly below about 17%
Mtb FBA confirm – M. tuberculosis aldolase blockers, biochemical, fluorescence, strain H37Rv, confirmation; shares compounds with Mtb FBA inh; purified M. tuberculosis FBA, fluorescence read-out; inhibition, % at 1 µM; actives 78% (n = 5,600);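 note: 0% = vehicle wells and 100% = reference inhibitor wells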
GDH-TPI counter-2 – GDH-TPI coupling enzyme inhibitors, artefact control for M. tuberculosis FBA inhibitor project, biochemical, fluorescence, high throughput. shares compounds with Mtb FBA inh. GDH-TPI coupled enzyme counterscreen. inhibition, % at 1 µM. actives 81% (n = 5,600). AID 652141, 2013; in the data active = inhibition above about 10%
Numbers without * were called inactive; / = no result shown; + = active, no number. Rows were chosen to be rich in hits. Some 3.8% of all compounds tested hit in one or more screens of this group. Cut-off read from the data, not from the text of the source, unless noted: active = inhibition above about 27%; inactive = the rest.

SMILES | PrPC TRFRET | Y pestis TopoI | Mtb FBA inh | GDH-TPI counter-1 | PrP 5UTR inh | Mtb hypoxia inh | Mtb FBA confirm | GDH-TPI counter-2
CC(C)(C)C1C=C(C(N)=O)OC(OCc2ccc(CO)cc2)C1 (stereo unspecified) | / | / | / | / | / | 12 | / | /
C[n+]1c(-c2ccccc2)cc(-c2ccc(Cl)cc2)cc1-c1ccccc1 | -10 | 1 | 71* | -5 | -31 | 10 | 79* | 69*
NC(=O)C1=CC(c2ccc3c(c2)OCO3)CC(OCCCCO)O1 (stereo unspecified) | / | / | / | / | / | 0 | / | /
COc1ccc(O)c(C=Nc2nc3ccccc3n2C)c1 | / | / | / | / | / | 3 | / | /
COC(c1ccccc1)c1nnc(CCC(=O)N(C)CCOc2ccccc2)o1 (stereo unspecified) | -5 | 11 | 0 | -5 | -49 | 0 | / | /
Nc1ccc2nc3n(c(=O)c2c1)CCC3 | -7 | -5 | 110* | 9 | 1 | 9 | 4 | 1
O=C(NN=Cc1ccc2c(c1)OCO2)c1ccc2c(c1)OCCO2 | / | / | / | / | / | 9 | / | /
O=C(c1cc2c(=O)n3ccccc3nc2s1)N1CCOCC1 | -10 | 2 | 79* | 25 | -65 | 3 | + | +
COc1cc(Cl)cc(/C=N\NC(=O)c2ccc3c(c2)OCO3)c1O | -3 | -11 | 27* | 29 | / | / | 135* | 114*
CCc1ccc(S(=O)(=O)NCc2csc(C)n2)cc1 | 6 | -5 | 34* | 7 | -21 | -7 | 1 | -8
CCCCn1nc2cc(C(=O)NC3CCc4ccccc43)ccc2c1OCC (stereo unspecified) | 11 | 30 | 53* | -3 | -15 | 5 | + | +
Cc1cccc2c1-c1sc(C(=O)Nc3nccs3)cc1CO2 | 6 | -14 | 42* | 2 | -113 | -3 | 1 | -1
O=[N+]([O-])c1ccccc1Nc1c2ccccc2nc2ccccc12 | 9 | 5 | 5 | 5 | -23 | -2 | / | /
Cc1ccc2[nH]c(=O)c3cc(C(=O)NC(C)C)sc3c2c1 | -1 | 2 | 74* | 19 | -24 | 3 | 85* | 68*
CC(=O)COc1cc(C)cc2oc(=O)c(C)c(C)c12 | -7 | -3 | 38* | 15 | -6 | -1 | + | +
N=c1c(S(=O)(=O)c2ccccc2)cc2c(=O)n3ccccc3nc2n1Cc1ccco1 | -10 | 1 | 64* | 19 | 2 | / | 134* | 97*
COC(=O)NN=C(C)c1cccc(C(F)(F)F)c1 | / | / | / | / | / | 6 | / | /
CCOC(=O)c1c(C)[nH]sc1=S | 21 | -1 | 1 | 29 | -7 | 0 | / | /
O=c1c2ccccc2[nH]c2ccc(O)cc12 | 4 | -15 | 28* | -6 | -28 | -2 | + | +
COc1ccc(CCn2c(=N)c(S(=O)(=O)c3ccc(Cl)cc3)cc3c(=O)n4ccccc4nc32)cc1 | 0 | -2 | 0 | 2 | -20 | 5 | / | /
Cc1ccc(-c2nc(C#N)c(NCCN3CCCCC3)o2)cc1 | 0 | 10 | 94* | 16 | -28 | 5 | 170* | 121*
O=C(Nc1ccccc1Cl)C1Cc2ccccc2OC1=NO (stereo unspecified) | / | / | / | / | / | 10 | / | /
O=C(Nc1ccccc1C(=O)O)c1ccccc1 | -5 | -4 | 7 | 1 | 9 | 16 | / | /
COc1ccc(NC(=O)CSc2nc3nc(-c4cccs4)cc(C(F)(F)F)c3c(=O)[nH]2)c(OC)c1 | 4 | 3 | 19 | 9 | -15 | -1 | / | /
Cc1nc2ccccc2c(=O)n1N=Cc1ccccc1OC(F)F | / | / | / | / | / | 10 | / | /
SMILES | PrPC TRFRET | Y pestis TopoI | Mtb FBA inh | GDH-TPI counter-1 | PrP 5UTR inh | Mtb hypoxia inh | Mtb FBA confirm | GDH-TPI counter-2
CCCCn1c(N)c(C(=O)NCCN2CCOCC2)c2nc3ccccc3nc21 | -11 | 14 | 80* | 11 | -9 | / | + | +
CCOC(=O)C1C2COc3ccc(C)cc3C2N2C(=O)CN(Cc3ccc(F)cc3)C(=O)[C@@]12C (stereo partly specified) | / | / | / | / | / | 3 | / | /
O=C(CCCCCN1C(=O)c2cccc3cccc(c23)C1=O)NC1CCS(=O)(=O)C1 (stereo unspecified) | -28 | 3 | 39* | 11 | -22 | -5 | 134* | 117*
CC(=O)Nc1cc2nn(-c3ccccc3)nc2cc1C | -21 | 2 | 90* | 19 | -19 | 0 | 200* | 159*
CCCCS/C(N)=N/N=Cc1ccccc1O | / | / | / | / | / | 4 | / | /
CC(C)(C)NC(=O)Nc1ccc2nccnc2c1 | -8 | -5 | 61* | 12 | -49 | -6 | 0 | -5
OCCCNc1cc(-c2ccccc2)nc2cc(-c3ccc(F)cc3)nn12 | 21 | -4 | 59* | 15 | -16 | 3 | 102* | 77*
COc1ccccc1-c1cncc(NC(C)=O)n1 | 2 | 3 | 2 | 13 | / | / | / | /
Nc1c(C(=O)NCc2ccco2)c2nc3ccccc3nc2n1CCc1ccccc1 | -7 | 9 | 72* | 8 | -19 | 2 | 87* | 72*
CCOc1ccc(-c2cc(C(=O)NCCCn3ccnc3)c3ccccc3n2)cc1 | -6 | 7 | 33* | -1 | -10 | 6 | 43* | 33*
CC(C)(C)NC(=S)Nc1cccc(C(F)(F)F)c1 | 2 | 1 | 2 | -6 | -4 | -14 | / | /
N#CC(=Cc1cccc(Cl)c1)c1n[nH]c(Cn2cncn2)n1 | / | / | / | / | / | -11 | / | /
Cc1ccc2cc(-c3noc(C4CCCO4)n3)c(=O)[nH]c2c1 (stereo unspecified) | 5 | 5 | 37* | 16 | -20 | 0 | 42* | 45*
CC(C(=O)Nc1ccc2ccccc2c1)C1C[C@@]1(C)C(NC(=O)c1cccnc1)c1ccccc1 (stereo partly specified) | / | / | / | / | / | -3 | / | /
CN(C)c1nc(NN=Cc2ccc(Cl)c([N+](=O)[O-])c2)nc(Nc2ccc(F)cc2)n1 | / | / | / | / | / | 7 | / | /
COc1ccc(CCn2c(=N)c(S(=O)(=O)c3ccccc3)cc3c(=O)n4ccccc4nc32)cc1 | -9 | 3 | 3 | -4 | 5 | -4 | / | /
Cc1ccc(SCCNC(=O)C=Cc2ccc(Cl)cc2)cc1 | / | / | / | / | / | -7 | / | /
CCOC(=O)C1CCCN(C(=O)c2cc(-c3ccco3)nc3ccccc23)C1 (stereo unspecified) | 3 | 1 | 84* | 5 | -16 | 5 | + | 157*
COc1ccc(/C=C/c2ccncc2)cc1OC | -8 | 1 | 10 | 21 | -15 | -2 | / | /

Assay outcomes deposited in PubChem by several laboratories.
